Screening data deposited in PubChem BioAssay by National Center for Advancing Translational Sciences (NCATS).
In the library only some 19% were active in any assay of this set; here they are far more common.
HT1080NT lethal – kills 2HG-producing HT-1080-NT fibrosarcoma cells | 1.6% of 360,000 active | Potency, µM (titrated, usually from 46.1 µM), for inactives: at the highest dose activity, negative = less viability, most hits filed as cytotoxic | HT-1080-NT fibrosarcoma viability, CellTiter-Glo ATP luminescence, 48 h | AID 686970;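 note: NT is the 2HG producing partner of a matched IDH1 knockdown line; potency is the fitted concentration of half-maximal effect; 0% = DMSO-treated cells and -100% = media-only wells without cells; nearly all actives have a fitted effect of over 55% in size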
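HT-1080-NT; 750 cells/well; 5% FBS RPMI; 48 h compound, 37 degrees C; CellTiter-Glo luminescence; curve fitting and curve-class assignment.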
DT40 TDP1 no CPT – qHTS for Inhibitors of human tyrosyl-DNA phosphodiesterase 1 (TDP1): qHTS in cells in absence of CPT | DT40 Tdp1-/- hTDP1 cells, no CPT, ATP luminescence, 48 h | Potency, µM (series often up to 46.2 µM), without a hit: at the highest dose activity change, negative = growth inhibition, most hits filed as inhibitors | 15% of 420,000 active; note: potency is the fitted concentration of half-maximal effect; nearly all actives have a fitted effect of over 55% in size
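Compound effects on proliferation are scored in DT40 Tdp1-/-;hTDP1 cells in the absence of CPT. ATP levels (CellTiter-Glo luminescence) are recorded after a ≥48 hr, 37 °C incubation.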
IL1B secr inh – blocks inflammasome-driven IL-1 beta release; THP-1 LPS/ATP IL-1B secretion, AlphaLISA, 16 h; active compounds read low; activity change, % at 57.5 µM; 4.7% of 360,000 active; in the data active = activity change below about -50%; inconclusive = mostly about -30% to -49%
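Secreted IL-1B measured by AlphaLISA bead assay after 16 h compound exposure of THP-1 cells; compounds (final up to 57.5 uM) added 1 h before LPS (250 ng/mL) and ATP (1.25 mM) stimulation; lower signal means less secretion.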
DT40 TDP1 CPT – DT40-hTDP1 cell growth loss with CPT; 12% of 420,000 active; AID 686979; chicken DT40 Tdp1-/-;hTDP1 cells + 20 nM CPT, ATP luminescence, 48 h; Potency, µM (top dose mostly 46.2 µM), for the others: at the highest dose activity change, negative = growth inhibition, actives largely listed as inhibitors; note: potency is the fitted concentration of half-maximal effect; nearly all actives have a fitted effect of over 55% in size
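Cell growth measured by CellTiter-Glo luminescence after a minimum 48 h, 37 C compound exposure with 20 nM CPT in Tdp1-knockout DT40 cells stably expressing hTDP1, seeded 400/well; qHTS titration format.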
HT1080 IDH1KD tx – kills HT-1080 cells with IDH1 knockdown; Potency, µM (highest dose often 46.1 µM), for the others: at the top dose activity, negative = toxicity, actives largely listed as cytotoxic; HT-1080 IDH1 knockdown viability, ATP luminescence, 48 h; AID 686971; 2% of 360,000 active;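 note: potency is the fitted concentration of half-maximal effect; 0% = DMSO wells and -100% = cell-free medium wells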
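After a 2 h attachment period, IDH1KD HT-1080 cells took pin-transferred compound for 48 h at 37 °C; ATP-based luminescence after 10 min room-temperature reagent incubation reported viability.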
* = called active by the depositor; i = inactive; ? = inconclusive; / = no result given; [ ] = remark or other dose. Unless noted, calls come from the whole dose curve; as a rule, active = well fitted curve in the direction sought with a large enough effect; inconclusive = small, poorly fitted or top-dose-only effect, or another doubt; inactive = no such curve, though single readings can be large; an effect the other way counts as inactive or inconclusive. Unless noted, % is set by controls: 0 for no effect and ±100 for the full control effect.

SMILES	HT1080NT lethal	DT40 TDP1 no CPT	IL1B secr inh	DT40 TDP1 CPT	HT1080 IDH1KD tx
C[C@@]12CCC(O)C[C@H]1CCc1ccccc12 (some centres not stated)	/	-14.9%	/	7.1%	/
CCN1CC(CNCc2cn(-c3ccc(OC)cc3)nc2-c2ccccc2Cl)CC1=O (configuration not stated)	-21.8%	?	-51.0*	?	1.1%
O=C(CSCc1ccc(F)cc1)N1CCN(c2ccc(F)cc2)CC1	1.1%	12.6µM*	-14.2	?	-12.7%
CCS(=O)(=O)c1ccc2oc(SCC(=O)NC34CC5CC(CC(C5)C3)C4)nc2c1	-8.9%	13µM*	-22.9	?	-7.5%
N#CC1=C(N)Oc2n[nH]c(-c3ccc(F)cc3)c2C1c1ccncc1 (configuration not stated)	0.2%	-3.6%	15.7	-2.5%	-11.6%
Nc1ccc(Sc2ccc([N+](=O)[O-])cc2)cc1	-4.6%	?	-69.6*	?	-0.4%
CC(NC(=O)Nc1ccc(Br)cc1)C(C)(C)C (configuration not stated)	5.6%	?	14.6	?	0.1%
COc1ccc(CN2CCC[C@]3(N[C@H](c4ccc(C(F)(F)F)cc4)[C@@H]4C(=O)N(Cc5ccccc5)C(=O)[C@@H]43)C2=O)cc1	-15.4%	?	-16.0	?	-22.9%
Cn1c(=O)c2c(nc(Br)n2CC(=O)c2cccs2)n(C)c1=O	-2.3%	-19.8%	1.6	?	-7.4%
CC(C)(C)[C@H]1CCC(=O)N([C@H](CC#N)Cc2ccccc2)CC1	18.3%	17.8µM*	-8.0	?	16.0%
CCOc1ccccc1NC(=O)COC(=O)CSc1ccc(Cl)cc1	2.8%	-2.3%	0.0	18.4%	-0.3%
CCOC(=O)N1CCN(C(=O)Cn2ncc3c2-c2ccccc2OC3)CC1	0.0%	-12.1%	-20.4	?	-2.9%
COc1ccccc1N1CCN(S(=O)(=O)c2ccc([N+](=O)[O-])cc2)CC1	2.6%	?	-3.6	?	4.5%
O=C(CSc1nnc(CNc2ccc(F)cc2)n1CC1CCCO1)Nc1ccccc1 (configuration not stated)	0.0%	?	-11.6	20.6µM*	-3.4%
CCn1c(=O)n(CC)c2cc(N3CCCC3)c(NC(=O)c3ccccc3C)cc21	6.2%	20.6µM*	8.2	16.4µM*	-15.9%
O=C(Nc1cccc(C(=O)N2CCCC2)c1)C1CCC1	2.2%	-0.4%	28.8	-5.1%	11.7%
Cc1cc(OCC(=O)NCCCn2ccnc2)c2c(C)c(C)c(=O)oc2c1	-4.9%	-15.0%	-8.2	-12.0%	0.2%
FC(F)(F)c1cccc(N2CCN(Cc3nnc(-c4ccc5c(c4)OCO5)o3)CC2)c1	/	16.4µM*	/	?	/
CCN(CC)S(=O)(=O)c1ccc(N/N=C/c2cc(OC)ccc2O)nc1	8.2µM*	6.51µM*	57.7	5.8µM*	4.61µM*
COc1ccc(OC)c(CNC(=O)CN2N=C(c3ccc(Cl)cc3)CCC2=O)c1	/	-21.5%	/	-15.3%	/
Cc1cc(C)cc(NC(=O)c2ccc(S(=O)(=O)C(F)F)cc2)c1	-4.6%	?	-87.1*	2.8%	5.1%
N[C@@H](CSS(=O)(=O)O)C(=O)O	/	1.3%	/	7.2%	/
COc1ccc(CCNC(=O)c2ccc3nc(CCc4ccccc4)oc3c2)cc1OC	/	-28.7%	/	?	/
COC(=O)c1c(C)oc2ccc(NS(=O)(=O)c3cc(OC)ccc3OC)cc12	?	10.3µM*	8.2	10.3µM*	?
CCCCCCCCNS(=O)(=O)CCNCc1ccccc1	-5.2%	?	?	?	-2.5%
CC(C)N(Cc1nc(-c2ccccc2)no1)C(=O)C1CCCCC1	-4.2%	?	9.3	?	10.2%
CCN(C[C@H]1N[C@@](C)(C(=O)OC)[C@H]2C(=O)N(Cc3ccccc3)C(=O)[C@@H]12)C(=O)c1ccccc1	-1.9%	-25.4%	7.3	2.1%	13.1%
CC1CCN(c2nnc(-c3cccs3)c3ccccc23)CC1	-2.3%	?	?	25.9µM*	-9.5%
